# Test results: PubChem BioAssay (NCI)
# Compounds without any hit were thinned out: in the full panel of roughly 83,000, 20% have a hit.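 Plates (96-well) were seeded with cells, treated with compound at one concentration, and incubated for 48 hours before percent growth was determined.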 A number with no mark means an inactive call. Calls of active or inactive are those of the source. The calls were made as follows: active = growth percent below 10; inactive = the rest.
# Test system: MDA-MB-468 breast
# Experiment: NCI-60 one-dose screen, 48 h (100 = growth as untreated, 0 = no growth, -100 = all killed)
# Details: 10 µM unless noted
row,Compound,growth
1,O=C(NO)c1ccc(NCc2csc3ccccc23)cc1,76.9%
2,O=C(CCc1nc2sc3c(c2c(=O)[nH]1)CCC3)NCc1cn(-c2ccccc2)nc1-c1ccccc1,83.6%
3,Cc1ccc(S(=O)(=O)c2nc(-c3ccccc3)oc2S(C)=O)cc1 (centres undefined),-59% (active)
4,COc1ccc(-c2cc(-c3ccc(N4CCOCC4)cc3)n3c(n2)nc2ccccc23)cc1OC,93.7%
